Measured values published in PubChem BioAssay.
Calls of active or inactive are those of the source.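 How the source made its calls: active means mean duplicate potentiation above the buffer control mean plus 5 SD of buffer wells; inactive means the rest.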

target: Potassium voltage-gated channel subfamily KQT member 2 (Rattus norvegicus) (UniProt O88943); test: KCNQ2 thallium flux enhancement – KCNQ2-CHO-K1 cells, selectivity assay for KCNQ1 potentiator project (AID 493009); details: FluxOR thallium flux fluorescence, at 10 µM; stronger effect = higher value, scaled: buffer 0, activator control 100;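 further: assay conditions were tuned for KCNQ1 rather than KCNQ2 modulators; signal is max minus min fluorescence divided by baseline after thallium stimulus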
Sequence (O88943 whole entry, looked up): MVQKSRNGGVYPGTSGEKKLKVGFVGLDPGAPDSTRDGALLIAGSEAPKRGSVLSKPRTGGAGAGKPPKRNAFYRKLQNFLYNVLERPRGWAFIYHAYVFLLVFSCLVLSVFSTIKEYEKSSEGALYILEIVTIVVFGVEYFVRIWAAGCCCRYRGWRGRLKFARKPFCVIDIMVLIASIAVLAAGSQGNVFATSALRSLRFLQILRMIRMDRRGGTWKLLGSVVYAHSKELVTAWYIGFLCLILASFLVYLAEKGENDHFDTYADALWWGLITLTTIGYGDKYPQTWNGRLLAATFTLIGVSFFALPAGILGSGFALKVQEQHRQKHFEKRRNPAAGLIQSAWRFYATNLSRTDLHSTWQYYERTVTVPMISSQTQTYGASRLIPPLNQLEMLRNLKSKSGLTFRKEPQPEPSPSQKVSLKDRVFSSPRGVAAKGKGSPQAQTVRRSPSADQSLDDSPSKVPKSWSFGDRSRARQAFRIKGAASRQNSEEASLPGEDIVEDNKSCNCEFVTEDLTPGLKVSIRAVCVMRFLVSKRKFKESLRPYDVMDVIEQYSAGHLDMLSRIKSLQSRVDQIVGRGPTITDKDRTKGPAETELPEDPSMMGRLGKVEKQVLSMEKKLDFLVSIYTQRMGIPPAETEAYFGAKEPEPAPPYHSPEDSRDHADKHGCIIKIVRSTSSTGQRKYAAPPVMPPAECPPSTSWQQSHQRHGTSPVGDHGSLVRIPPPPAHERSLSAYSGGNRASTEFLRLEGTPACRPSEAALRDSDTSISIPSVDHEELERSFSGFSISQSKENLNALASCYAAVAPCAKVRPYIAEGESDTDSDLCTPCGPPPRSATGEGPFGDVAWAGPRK

outcome, inactive:
COc1ccc(CCNC(=O)CC(=O)N/N=C/c2ccc(Br)cc2)cc1OC
CC(=O)Nc1cccc(/C(C)=N/NC(=O)c2ccc(Cl)cc2Cl)c1
COc1ccc(-c2cnc3c(c2)CCC3(C#N)C#N)cc1
CN1C(=O)CC(N2CCN(CC(=O)N3CCCC3)CC2)C1=O (stereo not drawn)
CCC1CCC2(CC1)NNC(=S)NN2
COc1ccc(/C=C2\SC(=Nc3ccccc3OC)NC2=O)cc1
Cc1ccccc1NS(=O)(=O)c1ccc2[nH]cc(C(=O)N(C)Cc3ccco3)c(=O)c2c1
Cc1ccnc(NC(=O)CNC(=O)c2ccc3c(c2)OCO3)c1
Cc1ccc(C)c(NC(=S)NC(=O)c2cncc(Br)c2)c1

potentiation, active:
C/C(=N\NC(=S)Nc1cccc(C)c1)c1ccco1 166%
CCCCCCCCCCCCC/C=C/[C@@H](O)[C@@H](N)CO 414%
COC(=O)c1ccc(C(=O)NC(=S)Nc2nc3c(s2)CCCC3)cc1 411%
COc1ccc(/C=C2\SC(=S)N(NS(=O)(=O)c3ccc(C)cc3)C2=O)c(OC)c1 261%
Oc1ccc(CN2CCCCC2)c2cccnc12 144%
O=c1c2cc(Br)ccc2nc(-c2ccccc2)n1O 314%
O=c1c2cc(Cl)ccc2nc(-c2ccc([N+](=O)[O-])cc2)n1O 456%
CCOc1ccc2nc(/N=C/c3nc(-c4ccccc4)oc3O)sc2c1 190%
COc1cccc(OCC(=O)NNC(=O)C(=O)Nc2cccc(C)c2)c1 224%
